The subject of test [1] is Zika virus NS2B-NS3 protease (linked construct). The test can be described thus: Primary screen NINDS Rhodamine qHTS for Zika virus inhibitors (AID 1347160). Further: nearly all actives have a fitted effect of over 55% in size. A digest of the protocol:
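Purified linked NS2B-NS3 protease (NS2B hydrophilic domain joined to NS3 protease by flexible linker), 25 nM in 10 mM Tris-HCl pH 8.0, 0.01% Tween 20. Compounds titrated, 15 min preincubation at room temperature; 1.5 microM Rhodamine110 substrate, FITC fluorescence change over 15 min.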

In test [2] the target is Calcium and integrin-binding protein 1 (Homo sapiens) (UniProt Q99828). Put plainly: Primary qHTS for Identification of Calcium Integrin Binding Protein 1 (CIB1) Competitor (AID 1508620).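 Further: GST tagged CIB1 binding a fluorescein labelled alphaIIb integrin peptide tracer; top concentration of the series differs between compounds; on the % scale 0 is the no-effect control and ±100 the full control effect.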 Summed up:
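Fluorescence polarization competition: GST-tagged CIB1 (1 uM final) preincubated with compound 15 min at room temperature, then FITC-labelled alphaIIb peptide (100 nM final) added. After 15 min at room temperature, polarization read at Ex 480/Em 540.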

Test [3] can be described thus: Primary qHTS for inhibitors of nuclear receptor binding SET domain protein 2 (NSD2) in an RCH-ACV wild type WT cells (2C) (AID 1645877). Further: nearly all actives have a fitted effect of over 70% in size. Further: potency means the concentration at half of the fitted maximal effect.
Test [4] concerns the target Glutathione peroxidase 1 (Homo sapiens) (UniProt P07203). Put plainly: Primary qHTS Assay for Inhibitors of Recombinant Selenoprotein Glutathione Peroxidase 1 (GPX1) (AID 1845191). Further: nearly all actives have a fitted effect of over 65% in size. Summed up:
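GR-coupled assay: compounds preincubated 30 min at room temperature with GPX1, then reaction started with CHP; final 10 nM GPX1, 1 mM GSH, 0.5 mM CHP, 0.5 mM NADPH, 100 nM GR, 0.01% BSA, pH 7.5 Tris buffer. NADPH fluorescence (340/450 nm) read at 0 and 15 min.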

In test [5] the target is Luciferin 4-monooxygenase (Photinus pyralis) (UniProt P08659). The test can be described thus: Primary firefly luciferase (FLuc) qHTS assay for identification of artifact compounds. (AID 1845220). Further: nearly all actives have a fitted effect of over 60% in size. Summed up:
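Titrated compounds were incubated 15 min at RT, protected from light, with luciferin and ATP at 10 uM; reaction started with 10 nM FLuc, luminescence imaged at 5 min, and concentration-response fitted by Hill equation.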

A short description of test [6]: Primary redox qHTS assay for identification of artifact compounds. (AID 1845223).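 Further: 0% = DMSO and 100% = reference compound.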 Summed up: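 Amplex Red (25 uM) and HRP (250 mU/mL) in HBSS, with compounds for 15 min, then 250 uM DTT for 30 min, room temperature, dark. Fluorescence 525/598 nm read; normalized to DMSO and 10 uM DA3003; Hill fit.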
Test [7] deals with HaCat. The test can be described thus: Cytotoxic Profiling of Annotated Libraries Using Quantitative High-Throughput Screening (AID 1296008). Further: nearly all actives have a fitted effect of over 60% in size. Further: potency means the concentration at half of the fitted maximal effect. On max response: on the % scale 0 is the no-effect control and ±100 the full control effect. The settings on record: Five cell lines viability, CellTiter-Glo ATP luminescence, 48-72 h; max response: stronger effect = lower value. A digest of the protocol: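 Cells exposed to compounds for 48 or 72 hr at 37 degrees Celsius. Viability read as ATP-coupled luminescence with CellTiter-Glo after 10 min at room temperature.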

For test [8], the system named is C33A. Put plainly: Primary qHTS to identify gynecologic anti-cancer compounds using libraries of approved drugs and bioactive compounds (AID 1345084). Further: on the % scale 0 is the no-effect control and ±100 the full control effect; nearly all actives have a fitted effect of over 55% in size. The settings on record: Gynecologic cancer cell panel viability, ATPlite luminescence, 48 h; series mostly up to 57.5 µM. A digest of the protocol: (§1)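 ATP-based viability (ATPlite), 1,000 cells/well, 16 h pre-incubation, 48 h compound at 37 C, 5% CO2, 15 min RT before read.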

For test [9], the system named is CASKI. The description is as above. As to conditions: Gynecologic cancer cell panel viability, ATPlite luminescence, 48 h; series mostly up to 57.5 µM. A digest of the protocol: as §1
The subject of test [10] is Es-2. Described as above. The settings on record: Gynecologic cancer cell panel viability, ATPlite luminescence, 48 h; series mostly up to 57.5 µM. A digest of the protocol: as §1
The test system of test [11] is HeLa. The test is described as above. As to conditions: Gynecologic cancer cell panel viability, ATPlite luminescence, 48 h; series mostly up to 57.5 µM. Summed up: as §1
Test [12] deals with JEG-3. Described as above. As to conditions: Gynecologic cancer cell panel viability, ATPlite luminescence, 48 h; series mostly up to 57.5 µM. A digest of the protocol: as §1
Test [13] concerns OV90. The description is as above. As to conditions: Gynecologic cancer cell panel viability, ATPlite luminescence, 48 h; series mostly up to 57.5 µM. Summed up:
as §1

For test [14], the system named is Tov112D. The description is as above. The settings on record: Gynecologic cancer cell panel viability, ATPlite luminescence, 48 h; series mostly up to 57.5 µM. A digest of the protocol: as §1
The target of test [15] is Phospholipid hydroperoxide glutathione peroxidase GPX4 (Homo sapiens) (UniProt P36969). Put plainly: Primary qHTS Assay for Inhibitors of Recombinant Selenoprotein Glutathione Peroxidase 4 (GPX4) (AID 1845192). Further: nearly all actives have a fitted effect of over 65% in size. The settings on record: outcome: dose series up to 50 µM unless noted. Summed up:
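GR-coupled assay: recombinant GPX4 preincubated 30 min with compound at room temperature; final 200 nM GPX4, 1 mM GSH, 0.5 mM cumene hydroperoxide, 0.5 mM NADPH, 100 nM GR, 0.01% BSA, pH 7.5 Tris. NADPH fluorescence (340/450 nm) read at 0 and 15 min.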

Test [16] concerns Nanoluciferase (engineered Oplophorus gracilirostris luciferase). Put plainly: Primary Nanoluciferase (NLuc) qHTS assay for identification of artifact compounds. (AID 1845222).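 Further: NLuc secreted into diluted conditioned medium of S16 cells; 0% = DMSO and -100% = no enzyme.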 A digest of the protocol:
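qHTS format, against NLuc in S16 cell-conditioned medium. Nano-Glo substrate 1:100 was added after 15 min at room temperature. Luminescence was taken after a further 5 min.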

Test [17] can be described thus: qHTS drug screen for cell cycle checkpoint inhibitors in PARPi-resistant BRCA-mutant ovarian cancer cell lines. (AID 1963452; calls by dose curve). The settings on record: PEO1/OlaR viability, CellTiter-Glo luminescence, 96 h, stronger effect = lower value. Summed up:
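PEO1, PEO4 and PEO1/OlaR ovarian cancer cells, 600 per well, exposed 96 h at 37C to a dilution series. Viability read by CellTiter-Glo luminescence, normalized to DMSO and empty wells; activity summarized as Z-AUC.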

For test [18], the system named is Hek293T. Put plainly: Primary qHTS to identify gynecologic anti-cancer compounds using libraries of approved drugs and bioactive compounds (AID 1345084). Further: on the % scale 0 is the no-effect control and ±100 the full control effect; nearly all actives have a fitted effect of over 55% in size. As to conditions: Gynecologic cancer cell panel viability, ATPlite luminescence, 48 h, control line for the selectivity index; series mostly up to 57.5 µM. A digest of the protocol:
as §1

In test [19] the test system is Tov-21-G. Described as above. The settings on record: Gynecologic cancer cell panel viability, ATPlite luminescence, 48 h; series mostly up to 57.5 µM. Summed up:
as §1

A short description of test [20]: Primary qHTS for inhibitors of nuclear receptor binding SET domain protein 2 (NSD2) in an isogenic RCH-ACV NSD2 p.E1099K mutant (9B) (AID 1645876). Further: nearly all actives have a fitted effect of over 70% in size. Further: potency means the concentration at half of the fitted maximal effect.

Inconclusive results are not listed. Active and inactive are the calls of the source. Unless noted, the call rests on the fitted dose curve; in most records, active means well fitted curve in the direction sought with a large enough effect; inconclusive means small, poorly fitted or top-dose-only effect, or another doubt; inactive means no such curve, though single readings can be large; an effect the other way counts as inactive or inconclusive.

Chain of Glutathione peroxidase 1 (Homo sapiens) (P07203 whole entry, looked up): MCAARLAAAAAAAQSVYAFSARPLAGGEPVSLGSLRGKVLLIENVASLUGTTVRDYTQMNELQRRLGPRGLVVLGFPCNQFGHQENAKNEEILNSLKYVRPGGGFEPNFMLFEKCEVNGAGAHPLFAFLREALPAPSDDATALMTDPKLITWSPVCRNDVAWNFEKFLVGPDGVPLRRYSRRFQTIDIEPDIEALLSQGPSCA
Chain of Phospholipid hydroperoxide glutathione peroxidase GPX4 (Homo sapiens) (P36969 whole entry, looked up): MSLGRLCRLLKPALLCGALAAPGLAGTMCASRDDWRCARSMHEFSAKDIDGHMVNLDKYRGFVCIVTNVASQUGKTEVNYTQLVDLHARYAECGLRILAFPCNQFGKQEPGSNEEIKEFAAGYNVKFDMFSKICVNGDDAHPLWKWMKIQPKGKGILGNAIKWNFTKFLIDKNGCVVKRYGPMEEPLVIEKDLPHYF
Chain of Calcium and integrin-binding protein 1 (Homo sapiens) (Q99828 whole entry, looked up): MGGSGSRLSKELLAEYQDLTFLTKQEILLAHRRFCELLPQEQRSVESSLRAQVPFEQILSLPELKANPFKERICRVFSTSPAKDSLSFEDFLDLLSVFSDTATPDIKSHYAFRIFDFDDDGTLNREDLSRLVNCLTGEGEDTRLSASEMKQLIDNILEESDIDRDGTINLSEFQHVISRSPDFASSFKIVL

On to `C=C(C)C(=O)OC1[C@@H]2C(=C)C(=O)O[C@@H]2C[C@@H](C)[C@@H]2C=CC(=O)[C@@]12C` (stereo partly specified), for which the Potency result in test [1], in test [4], in test [5], in [6], in test [8] and in test [9] was “inactive” throughout. Moreover, the Potency result in [10], in [11], in test [12], in test [13] and in test [14] was “inactive” in each case. Also, the outcome in test [2] and in test [7] was inactive. Also, the Potency in test [3] is 10.1 µM (active).

With `COc1cc2ncnc(Oc3cccc(NC(=O)Nc4cc(C(C)(C)C(F)(F)F)on4)c3)c2cc1OC`, the Potency entry in test [1], in [4], in [15], in test [5], in [16] and in test [6] was “inactive” in each case. Besides, the Potency entry in test [8], in test [9], in [10], in [11], in test [18] and in test [12] was “inactive” each time. Moreover, the Potency result in test [13], in test [19] and in [14] was “inactive” in each case. Besides, in test [2], the result was inactive. For the same compound, the Z-AUC in test [17] is 0.198 (inactive); in test [17] (measured here: PEO1 parental Z-AUC), 0.387; in [17] (measured here: PEO4 Z-AUC), 0.555. Besides, in [7], the Potency is 5.17 µM (active).

Turning to `O=[N+]([O-])c1ccc(-[n+]2nc(-c3ccccc3)nn2-c2ccc(I)cc2)cc1`, the Potency entry in test [1], in test [20], in [3], in test [4], in test [15] and in [5] was “inactive” in each case. Moreover, the Potency result in test [6], in test [8], in test [9], in test [10], in [11] and in test [18] was “inactive” in each case. The Potency entry in test [12] and in test [14] was “inactive” each time. Further, in test [2], the outcome was inactive. Also, the max response in test [7] was -29.5% (inactive).

For `CC(C)[C@@H](C)/C=C/[C@@H](C)[C@H]1CC[C@H]2C3=CC=C4C[C@@H](O)CC[C@]4(C)C3=CC[C@]12C`, the Potency result in test [1], in [4], in test [15], in test [5], in [16] and in [8] was “inactive” in each case. The Potency result in test [9], in [10], in [11], in [18], in test [12] and in test [13] was “inactive” each time. The Potency entry in test [19] and in test [14] was “inactive” in each case. The outcome in [2] and in test [7] was inactive.

For the compound `COc1cc2ncnc(Nc3ccc(Oc4ccccc4)cc3)c2cc1OC`, the Potency entry in [1], in [5], in test [16], in test [6], in test [8] and in [12] was “inactive” throughout. Besides, the Potency entry in [13] was “inactive”. Besides, the results for the Potency in [20] and in test [7] were 4.59 µM (active) and 7.31 µM (active), respectively.

Regarding `CCCCn1c(-c2ccccc2)nc(-c2ccccc2)c1CN(Cc1ccc2c(c1)OCO2)Cc1ccc2c(c1)OCO2`, the Potency entry in test [1], in [4], in test [15], in [5], in test [16] and in [6] was “inactive” throughout. The Potency entry in [8], in test [10], in test [11], in test [18], in test [12] and in [13] was “inactive” in each case. The Potency result in test [19] and in [14] was “inactive” throughout. In addition, the result in [2] was inactive. For the same compound, the Potency in test [3] was 18.3 µM (active). In addition, in test [7], the max response is -27.1% (inactive).

Regarding `COc1ccc(Cl)cc1[C@@]1(F)C(=O)Nc2cc(C(F)(F)F)ccc21`, the Potency entry in test [1], in test [15], in test [5], in test [16], in [6] and in [8] was “inactive” each time. For the same compound, the Potency result in test [9], in test [10], in test [12], in [13] and in test [19] was “inactive” in each case. Moreover, in test [2], the outcome was inactive. For the same compound, the Potency was 7.28 µM (active) in test [20] and 5.78 µM (active) in test [3].
